# High-throughput results from PubChem BioAssay.
# Giardia kill – kills Giardia lamblia; Giardia lamblia trophozoite viability; activity change, % at 7.66 µM, hits read low; 340,000 tested, 0.15% active; in the data active = activity change below about -80%; inconclusive = between about -30% and that limit;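 also: parasites exposed to compound for two days anaerobically before the ATP read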
#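 ATP-content bioluminescence gauges trophozoite survival. Cells (100/well) receive compound and incubate anaerobically for 48 hrs at 37 deg C; detection reagent follows for 15-30 min at room temperature.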
# PI4K2A inh – blocks human PI4K2A kinase activity; Q9BTU6; purified PI4K2A, ADP-Glo luminescence, 1 h; active compounds read low; activity change, negative = inhibition, % at 76.9 µM; 420,000 tested, 0.13% active; AID 1346378; in the data active = activity change below about -50%; inconclusive = mostly about -30% to -49%
# Target sequence (Q9BTU6 whole entry, looked up): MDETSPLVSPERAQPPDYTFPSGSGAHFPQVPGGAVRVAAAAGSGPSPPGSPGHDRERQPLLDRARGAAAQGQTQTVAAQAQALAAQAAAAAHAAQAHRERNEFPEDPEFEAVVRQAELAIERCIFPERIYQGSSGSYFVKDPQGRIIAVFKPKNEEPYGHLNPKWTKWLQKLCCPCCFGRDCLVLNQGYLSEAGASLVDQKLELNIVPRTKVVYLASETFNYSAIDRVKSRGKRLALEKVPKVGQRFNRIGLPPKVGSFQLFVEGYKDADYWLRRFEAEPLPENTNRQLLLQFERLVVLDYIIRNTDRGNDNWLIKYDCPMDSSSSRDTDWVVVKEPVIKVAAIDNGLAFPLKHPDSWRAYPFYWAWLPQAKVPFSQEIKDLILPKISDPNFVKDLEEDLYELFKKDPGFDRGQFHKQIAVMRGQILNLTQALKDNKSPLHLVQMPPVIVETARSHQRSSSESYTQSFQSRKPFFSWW
#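 ADP-Glo luminescence measured ADP generated by PI4K2A enzyme (4 ug/mL before mixing) with 1.2 mM PI substrate (pre-mix) and 300 microM ATP (pre-mix). Tris pH7.5 buffer with MgCl2, Triton X-100; 1 h reaction at ambient temperature.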
# KB-3-1 cytotox – KB-3-1 parental cell cytotoxicity | KB-3-1 viability, CellTiter-Glo ATP luminescence, 72 h | 400,000 tested, 1.4% active | Potency, µM (doses to about 46.1 µM), usual class: cytotoxic | AID 1347075; also: nearly all actives have a fitted effect of over 60% in size
#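 Parental KB-3-1 adenocarcinoma cells in phenol-red-free DMEM with 10% FBS were pin-treated with compounds at several concentrations, incubated 72 h at 37 °C, and viability read by CellTiter-Glo luminescence; concentration-effect curves were fitted after normalization.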
# KB-V1 MDR tox – kills drug-selected multidrug resistant KB-V1 cells; KB-V1 MDR cells viability, CellTiter-Glo, 72 h; Potency, µM (titrated, usually from 46.1 µM), actives largely listed as cytotoxic; 400,000 tested, 3.4% active; AID 1347076; also: nearly all actives have a fitted effect of over 60% in size
#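 Cytotoxicity via CellTiter-Glo luminescence after 72 h compound exposure at 37 degrees C. Cells: drug-selected KB-V1 line, DMEM phenol-red free plus 10% FBS. Compounds tested at multiple concentrations; normalized data fitted to concentration-effect curves.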
# Nrf2 inh – inhibitors of Nrf2 signaling; AID 504444; 360,000 tested, 2.1% active; A549 ARE-Fluc reporter, luciferase luminescence, 18-24 h; Potency, µM (doses to about 46 µM), usual class: inhibitors; also: nearly all actives have a fitted effect of over 60% in size
#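 Nrf2 activity is the BugLite luminescence, read 15 min after reagent at room temperature, following CellTiter-Fluor cytotoxicity readout (30 min, 37C). Compound titrations were applied for 18-24 h to 5000 A549 ARE_Fluc cells/well in 5% FBS OPTI-MEM.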
# A549 tox – kills or reduces viability of A549 cells in Nrf2 counter-screen; A549 ARE-Fluc cells, CellTiter-Fluor viability, 18-24 h; Potency, µM (highest dose often 46 µM), most hits filed as inhibitors; 390,000 tested, 0.16% active; AID 504648
#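 A549 ARE-Fluc cells in 5% FBS OPTI-MEM, 5000 cells/well, rested 2 h then exposed to compounds in concentration-response for 18-24 h at 37 °C. Viability by CellTiter-Fluor fluorescence (Ex 405/Em 525) after 30 min; luciferase luminescence (BugLite, 15 min, RT) read afterwards.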
# Hits are given with their value; i = inactive; ? = inconclusive; nt = not tested or not shown. This is a sample that favours compounds with a hit; in the whole collection about 5.7% have one here. Unless noted, calls follow the shape of the dose curve; as a rule, active = well fitted curve in the direction sought with a large enough effect; inconclusive = small, poorly fitted or top-dose-only effect, or another doubt; inactive = no such curve, though single readings can be large; an effect the other way counts as inactive or inconclusive.
SMILES,Giardia kill,PI4K2A inh,KB-3-1 cytotox,KB-V1 MDR tox,Nrf2 inh,A549 tox
CCCN(CC(=O)Nc1ccccc1C)C(=O)COc1c(Cl)cccc1Cl,i,i,i,5.8µM,i,i
Brc1ccc(-c2cn3nc4c(nc3n2)CCCC4)cc1,i,i,i,i,?,i
CSc1ccccc1C(=O)NCCSc1ccccc1,i,i,i,18.4µM,i,i
CCOC(=O)CCCNC(=O)OC1CC2CC1[C@H]1CCCCN1[C@H]2Cc1ccccc1 (stereo partly drawn),nt,i,nt,nt,nt,nt
CCc1cc2c(Sc3nc4ccccc4s3)ncnc2s1,i,i,12µM,?,?,i
Cc1noc(C)c1C(=O)Nc1ccccc1N1CCOCC1,i,i,i,i,i,i
CN(C)c1ccc(/C=C\C=C/c2ccnc3ccccc23)cc1,nt,nt,0.92µM,i,nt,nt
Cc1ccc(C(=O)NNC(=S)NC(=O)c2ccc(Cl)cc2)cc1,i,i,?,i,16µM,?
O=C(/C=C/c1cccs1)Nc1cccc(NC(=O)/C=C/c2cccs2)n1,i,i,23µM,23µM,i,i
O=C1Cc2cc(S(=O)(=O)N3CCN(c4cccc(C(F)(F)F)c4)CC3)ccc2N1,nt,nt,i,i,i,i
COc1ccc2c(c1)C(C)=CC(C)(C)N2S(=O)(=O)c1ccc(NC(C)=O)cc1,i,i,2.1µM,i,?,i
O=C(/C=C/c1ccc(Cl)cc1Cl)Nc1ccc(CN2CCOCC2)cc1,i,i,?,i,7.31µM,i
COc1ccc2nc(NC(=O)CCn3cccc3)sc2c1,i,i,i,18.4µM,i,i
COc1cc(OC)cc(C(=O)Nc2ccc(NC(=O)c3ccco3)c(Cl)c2)c1,i,i,?,?,26µM,?
COc1cc(-c2onc3ccc(Br)cc23)cc(OC)c1OC,i,i,5.17µM,2.06µM,i,?
CCN(C)c1ccc(/C=N\n2nnnc2N)cc1,i,i,5.2µM,2.6µM,?,i
O=C(Nc1ccc(Cc2ccncc2)cc1)c1ccco1,i,i,i,i,i,i
CC(C)CC(N)c1csc(Nc2ccc(C(F)(F)F)cn2)n1 (stereo not drawn),nt,i,?,16µM,nt,nt
Cc1sc2ncn(CC(=O)NCC(=O)N3CCN(c4ccc(F)cc4)CC3)c(=O)c2c1C,i,i,i,?,8.2µM,i
Cc1ccc(-c2nnn3c2nc(NCC(C)c2ccccc2)c2ccccc23)cc1 (stereo not drawn),nt,i,i,i,?,i
Cc1cccc(NC(=O)COc2ccc3c(c2)CCC3)n1,i,i,i,?,?,i
O=C(OCc1cn(Cc2ccccc2F)nn1)N1CCCC1,nt,i,nt,nt,nt,nt
CC(=O)Nc1ccc(NS(=O)(=O)c2ccc3c(c2)CC(C)N3C(=O)C2CCC2)cc1 (stereo not drawn),nt,i,i,i,i,i
O=C(N/N=C/c1ccccc1Cl)c1n[nH]c2c1CCCC2,i,i,?,i,?,i
Cc1ccc2c(C(=O)CNC3=NCCS3)c(C)[nH]c2c1,nt,nt,i,?,nt,nt
SMILES,Giardia kill,PI4K2A inh,KB-3-1 cytotox,KB-V1 MDR tox,Nrf2 inh,A549 tox
Nc1c(C(=O)Nc2nc3ccccc3s2)sc2nc(-c3cccs3)ccc12,i,-63,8.2µM,i,21µM,?
CCOC(=O)N1CCN(S(=O)(=O)c2ccc3c(c2)oc(=O)n3C)CC1,i,i,i,23.1µM,i,i
CC(Cc1ccccc1)=NNc1ccc([N+](=O)[O-])cc1[N+](=O)[O-],i,i,?,i,23µM,?
CC(=O)Nc1nc2ccccc2n1Cc1ccc(Cl)cc1,i,i,9.2µM,?,?,i
Cc1ccc(CN2CCCC2(C)C(=O)NC(C)C)cc1 (stereo not drawn),nt,i,i,i,nt,nt
CCOCCn1c(CN2CCN(c3ccc(F)cc3)CC2)nc2c1c(=O)n(C)c(=O)n2C,i,i,?,9.2µM,?,i
Nn1c(SCC(=O)Nc2cccc3ccccc23)nnc1-c1cc(-c2ccccc2)n[nH]1,nt,i,nt,nt,nt,nt
O=C(Cn1nc(-c2ccc(Cl)cc2)ccc1=O)N1CCN(c2ccccc2)CC1,i,i,i,20.6µM,i,i
COc1ccc(NC(=O)N2CCCC(C(=O)NCCc3ccccc3)C2)cc1 (stereo not drawn),i,i,i,23µM,i,i
CCN(CC)CCCN=Cc1c(-c2ccccc2)[nH]n(-c2nc3ccccc3s2)c1=O,i,i,i,i,?,i
O=C1c2ccccc2NC(c2ccc(-c3cccc([N+](=O)[O-])c3)o2)N1O (stereo not drawn),i,i,?,2.3µM,i,i
CC(=O)c1c(C)[nH]c(C(=O)OCc2ccc(Br)cc2)c1C,i,i,?,6.5µM,?,i
O=C(N/N=C/c1ccc([N+](=O)[O-])o1)c1cn(-c2ccccc2)nc1-c1ccccc1,-95,i,i,?,?,i
Cc1cccc(C(=O)CC(=O)c2cc(Cl)ccc2O)c1,i,i,?,9.2µM,?,i
COC(=O)c1ccsc1NC(=O)CN1CCN(Cc2ccc3c(c2)OCO3)CC1,i,i,i,16µM,i,i
O=c1[nH]c(=S)[nH]c2c1C(c1ccc(Br)cc1)c1c([nH]c(=S)[nH]c1=O)O2,i,-55.6,i,i,i,i
Cc1ccc(NS(=O)(=O)c2cccc(C(=O)N3CCN(c4ncccn4)CC3)c2)cc1,i,i,i,8.2µM,i,i
CCCC(=O)N(Cc1cc(=O)[nH]c2ccccc12)c1ccc(C)cc1C,i,i,i,i,i,i
Cc1ccc2nccc(/C=C/c3ccc(N(C)C)cc3)c2c1,nt,nt,?,18.4µM,nt,nt
C[C@H](O)[C@@H]1CN2CCc3c([nH]c4cccc(-c5ccccc5)c34)[C@@H]2C[C@@H]1N(C)C(=O)Nc1ccccc1,nt,i,nt,nt,nt,nt
O=C1CCc2cc([S+](=O)([O-])Nc3ccc(N[S+](=O)([O-])c4ccc5c(c4)CCC(=O)N5)cc3)ccc2N1,nt,nt,i,i,i,i
CCOc1ccccc1-n1nnc(-c2nc(-c3ccccc3C)no2)c1C,nt,i,nt,nt,?,i
CCCCCCCC(=O)[O-].CCCCCCCC(=O)[O-].[Zn+2],nt,i,nt,nt,nt,nt
Cc1cc(C(=O)NCc2cccnc2)no1,i,i,i,i,i,i
COc1cc2c(cc1OC)C(C)N(C(=O)Nc1cc(C)cc(C)c1)CC2 (stereo not drawn),i,i,?,6.5µM,i,i
CCCc1cc(=O)[nH]c(Nc2cc(Cl)cc(Cl)c2)n1,nt,i,?,?,?,?
COc1ccc(-c2nc(CSCC(=O)N3CCN(C)CC3)c(C)o2)cc1OC,i,i,i,i,i,i
CCn1c(=O)n(CC)c2cc(N3CCCC3)c(NC(=O)c3cc(Cl)ccc3OC)cc21,i,i,?,i,20.6µM,?
